Reference: PubChem BioAssay AID1903 (Southern Research Specialized Biocontainment Screening …, 2009)
In all, about 310,000 compounds went through this assay and about 1,200 (0.39%) were called active. No rule for the calls is given here. The list is a sample of the results. Potency and affinity values are given separately.

What follows are molecules tested against Large T antigen (Simian virus 40) (UniProt P03070) (assay: SV40 large T antigen inhibitors, biochemical (AID 1903)). Conditions: SV40 large T antigen ATPase/helicase inhibition assay; at 20 µM; active compounds read high.
Sequence of Large T antigen (Simian virus 40) (P03070 whole entry, looked up): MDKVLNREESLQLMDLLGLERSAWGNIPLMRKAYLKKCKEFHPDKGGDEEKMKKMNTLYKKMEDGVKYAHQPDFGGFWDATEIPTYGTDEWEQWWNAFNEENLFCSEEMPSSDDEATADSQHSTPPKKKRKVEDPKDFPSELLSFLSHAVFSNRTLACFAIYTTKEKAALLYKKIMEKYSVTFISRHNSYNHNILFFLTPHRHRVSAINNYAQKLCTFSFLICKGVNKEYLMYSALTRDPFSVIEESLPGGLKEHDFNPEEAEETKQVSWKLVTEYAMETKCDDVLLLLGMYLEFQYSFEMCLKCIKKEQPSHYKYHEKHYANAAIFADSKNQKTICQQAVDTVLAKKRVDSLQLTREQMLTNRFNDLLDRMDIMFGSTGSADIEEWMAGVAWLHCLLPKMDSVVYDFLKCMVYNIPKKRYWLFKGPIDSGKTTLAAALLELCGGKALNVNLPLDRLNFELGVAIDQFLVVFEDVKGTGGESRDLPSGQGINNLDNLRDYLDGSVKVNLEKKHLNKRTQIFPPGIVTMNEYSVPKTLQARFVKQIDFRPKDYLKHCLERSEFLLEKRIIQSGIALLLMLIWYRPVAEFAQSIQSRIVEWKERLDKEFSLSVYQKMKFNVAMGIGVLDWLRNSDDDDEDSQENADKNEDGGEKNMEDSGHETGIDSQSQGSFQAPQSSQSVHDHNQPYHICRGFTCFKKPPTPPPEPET

inhibition, inactive:
Cc1ccc(CNC(=O)CCC2CCCN(C(=O)c3ccc4c(c3)OCO4)C2)o1 (configuration not stated) 12.7%
CNc1nc(Nc2ccc(Br)cc2)nc(N)c1[N+](=O)[O-] 9.77%
N#Cc1cnc(Nc2ccc(F)cc2)nc1N 7.13%
C[C@H](CCC(=O)O)[C@H]1CC[C@H]2[C@@H]3[C@H](O)C[C@@H]4C[C@H](O)CC[C@]4(C)[C@H]3CC[C@]12C 19.2%
C[C@H](CCC(=O)O)[C@H]1CC[C@H]2[C@@H]3CC[C@@H]4C[C@H](O)CC[C@]4(C)[C@H]3C[C@H](O)[C@]12C 12.7%
Cc1nsc2nc3c(F)c(F)c(F)c(F)c3cc12 16.9%
Cc1c(/C=N/NC(N)=O)c2ccccn2c1C(=O)c1ccncc1 15%
COc1ccc(/C=C/C(=O)OCC(=O)N2CC(=O)Nc3ccccc32)cc1 1.89%
COc1cc(/C=C/C(=O)OCC(=O)Nc2ccc(S(=O)(=O)N3CCCC3)cc2)ccc1O 24.6%
COc1ccc(/C=C/C(=O)OCC(=O)Nc2ccc(S(N)(=O)=O)cc2)cc1OC 5.77%
CCCCOc1ccc(/C=C/C(=O)OCC(=O)N2CC(=O)Nc3ccccc32)cc1OCC 14.1%
Cc1cc(C(=O)NCCC(c2ccccc2)c2ccccc2)c(C)o1 8.32%
CC1(C)Cc2cccc(Oc3cc(NN4CCCCC4)c([N+](=O)[O-])cc3[N+](=O)[O-])c2O1 1.3%
Cc1nn(C(C)C(=O)NCC2CCCO2)c(=O)c2cc3occc3n12 (configuration not stated) -0.26%
COc1cc(/C=N/NC(=O)CSc2ccccn2)ccc1OC(C)C 14.9%
CN(C)c1ccc(/C=N/NC(=O)CSc2ccccn2)cc1 25.6%
CCCOc1ccc(/C=N/NC(=O)CSc2ccccn2)cc1OC 3.28%
COc1ccc(/C=N/NC(=O)CSc2ccccn2)cc1OC 10.6%
CCN(C(=O)CN1C(=S)NC(C)(C)CC1C)c1ccc(C)c(C)c1 (configuration not stated) 6.37%
O=C(CSc1nnc(NC(=O)c2c(F)cccc2F)s1)Nc1ccccc1F 11.2%
CCCOc1ccccc1N1C(=O)CC(N(O)c2ccccc2)C1=O (configuration not stated) 20.6%
CCNc1nc(NCC)nc(NC(N)=S)n1 1.3%
Cc1cc(C)c2nncn2n1 11.8%
NC(=O)Cc1c[nH]c2cccc(O)c12 30.1%
O=C(O)Cc1c[nH]c2ccccc12 10.4%
CCOC(=O)C1Nc2ccc(C(=O)O)cc2C2C=CCC12 (configuration not stated) 16.5%
Cc1cc(C)c2c(c1)NC(c1cc3c(cc1Br)OCO3)C1CC=CC21 (configuration not stated) 9.15%
CCOC(=O)C1Nc2ccc(OC(F)(F)F)cc2C2C=CCC12 (configuration not stated) 19.1%
CCOC(=O)c1ccc2c(c1)C1C=CCC1C(C(=O)OCC)N2 (configuration not stated) 12.4%
O=C(O)C1Nc2c(Cl)cc(Cl)c(Cl)c2C2C=CCC12 (configuration not stated) 31%
O=C(NC1CC1)C1Nc2ccc(OC(F)(F)F)cc2C2C=CCC12 (configuration not stated) 6.67%
Cc1ccc2c(c1)C1C=CCC1C(C(=O)NCCCN1CCOCC1)N2 (configuration not stated) 12.6%
CCOC(=O)C1Nc2ccc(C)cc2C2C=CCC12 (configuration not stated) 8.94%
O=S(=O)(Nc1cccc(-c2ccc(N3CCCCCC3)nn2)c1)c1ccc(C(F)(F)F)cc1 2.18%
C#CCOCCOCCOCCNc1nc(N2CCN(C(=O)Cn3cc(CCCCN)nn3)CC2)nc(N2CCN(C(=O)[C@H](C(C)C)n3cc(CCO)nn3)CC2)n1 9.84%
CC1=C(C(=O)NCc2ccccc2)C(c2cccnc2)n2ncnc2N1 (configuration not stated) 0.75%
Cc1cc(=O)[nH]c(SCc2ccccc2)n1 -3.07%
CCN(c1ccccc1)S(=O)(=O)c1ccc2ccccc2c1 1.9%
COc1cccc(OC)c1C(=O)Nc1ccc([N+](=O)[O-])cn1 8.19%
O=C(OC1CCCCC1)c1ccc2c(c1)C1C=CCC1C(C(=O)O)N2 (configuration not stated) 33.8%
CC(=O)c1ccc2c(c1)C1C=CCC1C(c1ccncc1)N2 (configuration not stated) 7.95%
COc1ccc(N2CCN(C(=O)c3ccc(SC)cc3OC)CC2)cc1 18.7%
COc1cc(SC)ccc1C(=O)N1CCN(c2ccccc2)CC1 2.66%
COc1cc(Cl)ccc1NC(=O)COc1ccccc1C(=O)NN 6.94%
COc1cc(SC)ccc1C(=O)N1CCN(Cc2ccc3c(c2)OCO3)CC1 18.1%
COc1cc(SC)ccc1C(=O)N1CCN(c2ccccc2OC)CC1 2.01%
COc1ccccc1NC(=O)COC(=O)c1ccccc1C(=O)N1CCN(c2ccccc2)CC1 6.53%
Cc1ncc([N+](=O)[O-])n1Cc1ccc(Br)cc1 7.03%
CCc1cccc(C)c1NC(=O)CN(C)Cc1ccc(Br)cc1 9.47%
O=C(NCc1ccco1)C1CC(c2ccc(F)cc2)=NO1 (configuration not stated) 6.38%
N#C/C(=C\c1c[nH]c2ccccc12)C(N)=O 5.89%
COC(=O)/C(C#N)=C\c1c(OC)[nH]c2ccccc12 8.82%
O=C(CN(c1ccccc1F)S(=O)(=O)c1ccccc1)Nc1ccccc1C(=O)N1CCOCC1 11.3%
Cc1cccc(NC(=O)c2ccc(N3CCOCC3)c([N+](=O)[O-])c2)n1 -1.72%
O=C(CNC(=O)c1cccc(F)c1)N/N=C/c1cccnc1 20.9%
C=C(C)CSc1nc2c(cc1C#N)CCC2 7.26%
CCn1c(COc2ccc(C)cc2)nc2ccccc21 3.75%
Cc1ccc(-c2nc3ccccc3nc2-c2ccccc2)cc1 0.76%
Cc1ccc(-c2nc(N)s[n+]2-c2ccccc2)cc1 13.6%
O=C1C(Cl)=C(N2CCCCC2)C(=O)N1Cc1ccccc1 0.56%
Cc1ccc(C(=O)N/C(=C\c2sccc2C)C(=O)NCc2ccco2)cc1 7.34%
O=C1/C(=C\c2ccc(-c3ccccc3[N+](=O)[O-])o2)C(c2ccccc2)=NN1c1ccccc1 -3.41%
Cc1ccc(/C=C2\C(=O)ON=C2c2ccccc2)o1 -2.84%
Cc1ccc(C2=NOC(=O)/C2=C\c2ccccc2)cc1 59.5%
COc1ccc(-c2ccc(/C=C3\C(=O)N(c4ccccc4)N=C3c3ccccc3)o2)c([N+](=O)[O-])c1 2.08%
O=C(O)/C(=C\c1ccc(-c2ccccc2[N+](=O)[O-])o1)c1ccccc1 10.1%
CC1=NOC(=O)/C1=C\c1ccc(-c2ccc(Cl)cc2Cl)o1 16.7%
O=C1COc2ccc(C(=O)COC(=O)c3sc4ccccc4c3Cl)cc2N1 7.71%
CCOc1ccc(CN(C)CC(=O)Nc2ccc(N3CCOCC3)cc2)cc1OC 6.36%
CC(NC(=O)c1ccccc1F)c1ccccc1 (configuration not stated) 3.89%
O=C(NCCNC1CCN(Cc2ccccc2)CC1)c1cccs1 5.49%
O=C1CCCC(=O)C1CS(=O)(=O)c1ccccc1 14.9%
CCOC(=O)N1CCC(=NNc2nc3ccccc3s2)CC1 8.66%
CC1(C)C(=O)Nc2ccccc2N1C(=O)COC(=O)c1ccc(Cl)c(S(=O)(=O)NCc2ccccc2)c1 6.69%
O=C(Nc1ccccc1F)c1ccccc1C(=O)Nc1ccccc1F 14.6%
CCCCn1c(N)c(N(CCC(C)C)C(=O)CC2CCCC2)c(=O)[nH]c1=O 19.1%
COc1ccc(CC(=O)NN2C(=O)c3ccccc3C2=O)cc1 10.8%
O=C1c2ccccc2C(=O)N1CCc1c[nH]c2ccccc12 14.9%
N[C@@H](Cc1c[nH]c2ccc(O)cc12)C(=O)O 20.5%
CC(=O)NCCc1c[nH]c2ccc(OCc3ccccc3)cc12 17%
COc1ccc2[nH]cc(CCNC(C)=O)c2c1 -0.22%
O=C(O)Cc1c[nH]c2ccc(O)cc12 29.6%
O=C1c2ccccc2C(=O)N1CCCc1c[nH]c2ccc(Cl)cc12 8.17%
COc1ccccc1CCN1CCCC(CN(C)C(=O)c2ccc3nc[nH]c3c2)C1 (configuration not stated) 6.91%
Cc1ccc(C)c(S(=O)(=O)N2CCCOC2CNC(=O)C(=O)NCCCn2ccnc2)c1 (configuration not stated) 7.3%
Cc1[nH][nH]c(=O)c1C=NCc1cccc(C(F)(F)F)c1 8.38%
CC(=N)c1c(O)c2ccccc2oc1=O 20.4%
O=C(Oc1cccc(Cl)c1)N1CCOCC1 7.93%
NS(=O)(=O)c1ccc(NC(=O)COC(=O)c2cccc(S(=O)(=O)N3CCCC3)c2)cc1 11.7%
Cc1c(NC(=O)c2cccc(-c3cc4ccccc4oc3=O)c2)cccc1-c1nc2ncccc2o1 -0.4%
CCCCNc1nnc(Cc2ccc(Cl)cc2)c(=O)[nH]1 9.41%
O=C(CSc1ccccc1)N1CCCC(Nc2ccccc2)C1 (configuration not stated) 7.87%
O=C(CCCn1cncn1)N1CCCC(Nc2ccc(F)cc2)C1 (configuration not stated) 5.07%
COc1ccc(NC2CCCN(C(=O)CCN3Cc4ccccc4C3=O)C2)cc1 (configuration not stated) 34.5%
COc1ccc(NC2CCCN(C(=O)CSc3ccncc3)C2)cc1 (configuration not stated) 31.4%
COc1ccc(NC2CCCN(C(=O)CCCn3cncn3)C2)cc1OC (configuration not stated) 33.9%
COc1ccc(NC2CCCN(C(=O)CCN3CCCO3)C2)cc1 (configuration not stated) 23%
